An excerpt weighted towards active compounds, which were near 3.6% of everything screened.
NPSR antagonist: neuropeptide S receptor (human) antagonism, cAMP. actives 1% (n = 220,000). Potency, µM (series often up to 38.3 µM), most hits filed as inhibitors. AID 1461. CHO-NPSR cells, cAMP TR-FRET, antagonist mode; further: nearly all actives have a fitted effect of over 50% in size
Target sequence (Q6W5P4 whole entry, looked up): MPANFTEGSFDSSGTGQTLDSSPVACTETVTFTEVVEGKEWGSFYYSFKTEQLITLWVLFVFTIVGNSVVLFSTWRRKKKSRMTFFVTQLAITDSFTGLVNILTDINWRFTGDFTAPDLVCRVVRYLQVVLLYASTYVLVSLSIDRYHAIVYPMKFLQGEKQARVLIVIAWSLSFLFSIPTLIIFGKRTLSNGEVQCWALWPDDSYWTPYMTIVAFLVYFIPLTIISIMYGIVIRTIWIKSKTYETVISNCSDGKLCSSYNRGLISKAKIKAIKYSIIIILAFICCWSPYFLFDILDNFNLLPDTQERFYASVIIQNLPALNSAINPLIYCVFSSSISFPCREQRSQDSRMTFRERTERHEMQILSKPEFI
Epigenetic derep: epigenetic control regulation, reporter derepression; murine LDR cells, GFP reporter derepression, 30 h; Potency, µM (highest dose often 53.9 µM), usual class: activators; actives 0.2% (n = 280,000); further: nearly all actives have a fitted effect of over 60% in size
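Reporter derepression read as number of fluorescent GFP-positive objects, 20-120 um in size, counted by laser-scanning cytometer. Mouse LDR line with an epigenetically silenced CMV-GFP locus; compound incubation 30 h, 37 C.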
KDM4E inh: blocks human JMJD2E demethylase activity | Potency, µM (series often up to 57.1 µM), actives largely listed as inhibitors | JMJD2E catalytic domain, FDH-coupled NADH fluorescence (FDH is formaldehyde dehydrogenase) | B2RXH2 | AID 2147 | actives 1.6% (n = 230,000); active means well fitted inhibition curve with a large enough effect, not every such curve was filed as active; inconclusive means small, poorly fitted or top-dose-only effect, or another doubt; inactive means no such curve, though single readings can be large or run the other way; further: nearly all actives have a fitted effect of over 50% in size
IMPase Li cell: IMPase inhibition in cells with lithium potentiation. actives 0.35% (n = 210,000). CHO-M1 cells, IP1 TR-FRET (IP-One), carbachol + lithium. AID 1457. Potency, µM (series often up to 59.4 µM), hits mostly inhibitors;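 further: IP1 builds up when IMPase is blocked and the TR-FRET signal falls; nearly all actives have a fitted effect of over 50% in size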
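CHO cells stably expressing M1 receptor (2000/well) were cultured 16–30 h, then exposed to compounds with a small lithium addition for 30 min at 37C. IP1 was measured by TR-FRET competition; AC50 from Hill fits.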
GCN5L2 inh: inhibitors of human GCN5L2 histone acetyltransferase. Potency, µM (highest dose often 58.9 µM), hits mostly inhibitors. actives 0.21% (n = 390,000). GCN5L2 HAT assay, ThioGlo1 CoA-SH fluorescence. AID 504327
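Preincubate 20nM GCN5L2 with compound 15 min, RT → add 50uM ThioGlo1 + 75uM H3(1-25) + 70uM acetyl-CoA → read fluorescence 0 and 20 min. Primary qHTS; fluorescent artifacts likely.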
Sfp inh: Sfp phosphopantetheinyl transferase inhibition; Biochemical Sfp PPTase activity, qHTS; Potency, µM, most hits filed as inhibitors; actives 3.5% (n = 310,000); AID 1490;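 further: the enzyme is Sfp with the accession as filed and its product quenches rhodamine fluorescence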
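Reaction rates are the 30-min fluorescence difference (ex 525, em 598 nm) in wells containing 15 nM Sfp, 5 uM rhodamine-CoA and 12.5 uM BHQ-2-YbbR at pH 7.6 with 10 mM MgCl2.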
Numbers stand for hits; ! = not confirmed by another sample; [ ] = another dose, or the depositor's remark. Unless noted, the call rests on the fitted dose curve; in most records, active means well fitted curve in the direction sought with a large enough effect; inconclusive means small, poorly fitted or top-dose-only effect, or another doubt; inactive means no such curve, though single readings can be large; an effect the other way counts as inactive or inconclusive.

For COCCCNC(=S)NNC(=S)Nc1ccccc1 the results were NPSR antagonist inactive, Epigenetic derep inactive, KDM4E inh inactive, GCN5L2 inh inactive and Sfp inh 45µM.
CCOC(=O)/C(=C\c1ccc(Cl)cc1)c1nc2sc(C)c(C)c2c(=O)[nH]1 was read as NPSR antagonist 7.9µM, Epigenetic derep inconclusive, KDM4E inh inactive, IMPase Li cell inactive, GCN5L2 inh inactive and Sfp inh 40µM.
For O=C(O)Cn1cnc2scc(-c3cccs3)c2c1=O the results were NPSR antagonist inactive, Epigenetic derep inactive, KDM4E inh inconclusive, IMPase Li cell inactive, GCN5L2 inh inactive and Sfp inh 56µM.
COc1ccc(-c2nc3c(c4c2C[C@H](c2ccccc2)OC4)CN(S(=O)(=O)c2ccc(C#N)cc2)CC3)c(C)c1 was read as KDM4E inh inactive[11.4 µM], IMPase Li cell inactive and Sfp inh inactive.
For O=C(NCc1ccco1)c1ccc2c(=O)n(-c3ccccc3)c(=S)[nH]c2c1 the results were NPSR antagonist inactive, Epigenetic derep inactive, KDM4E inh inactive, IMPase Li cell 12.6µM, GCN5L2 inh inactive and Sfp inh inactive.
Cc1cc(C(=O)Nc2sc3c(c2C#N)CCCC3)no1 was read as NPSR antagonist inactive, Epigenetic derep inactive, KDM4E inh inactive, IMPase Li cell inactive, GCN5L2 inh inactive and Sfp inh 20µM.
`Cc1ccc(NC(=O)CCC(=O)NNC(=S)Nc2ccccc2)c(C)c1` gave NPSR antagonist inactive, Epigenetic derep inactive, KDM4E inh inactive, IMPase Li cell inactive, GCN5L2 inh inactive and Sfp inh inactive.
For Brc1ccc2[nH]c3c(N4CCc5ccccc5C4)ncnc3c2c1 the results were NPSR antagonist inconclusive, Epigenetic derep inactive, KDM4E inh 3.55µM, IMPase Li cell inactive, GCN5L2 inh inactive and Sfp inh inactive.
Cc1cccc(C=Nc2ccc3c4c(cccc24)CC3)c1O was read as NPSR antagonist inactive, Epigenetic derep inconclusive, KDM4E inh inconclusive, IMPase Li cell inactive, GCN5L2 inh 20µM and Sfp inh inactive.
`COc1ccccc1CNc1nc(C)c(C(=O)N(C)C)s1` gave GCN5L2 inh inactive and Sfp inh 44.7µM.
`Cc1ccc(/C=C/C(=O)N2CCc3ccccc32)o1` gave NPSR antagonist inactive, Epigenetic derep inactive, KDM4E inh inactive, IMPase Li cell inactive, GCN5L2 inh inactive and Sfp inh 28µM.
Screening O=C(Cn1c(=O)n(-c2ccccc2Cl)c(=O)c2sc3ccccc3c21)N1CCCC1 returned Epigenetic derep inactive and GCN5L2 inh inactive.
`COc1ccc(N(Cc2ccccc2)C(=O)c2nc(S(C)(=O)=O)ncc2Cl)cc1` gave Epigenetic derep inactive and GCN5L2 inh inactive.
CCc1ccc(OCC(=O)NC(=S)Nc2cccc(CO)c2)c(Br)c1 was read as NPSR antagonist inactive, Epigenetic derep inactive, KDM4E inh inactive, IMPase Li cell inactive, GCN5L2 inh inactive and Sfp inh 25µM.
O=C(O)COc1ccc(OCCNC[C@H](O)COc2ccccc2)cc1 was read as Epigenetic derep inactive, IMPase Li cell inactive, GCN5L2 inh inactive and Sfp inh inactive.
For CN1CCc2cc(Cl)c(O)cc2C(c2ccccc2)C1 (stereo unspecified) the results were NPSR antagonist inactive, Epigenetic derep inactive, KDM4E inh inactive and IMPase Li cell inactive.
`C/C=C/OC(=O)NC(c1ccccc1)[C@@]1(C(=O)OC)CCCC1=O` (stereo partly specified) gave Epigenetic derep inactive[10.1 µM] and Sfp inh inactive.
Screening CCn1c(=O)cc(C(F)(F)F)[nH]c1=S returned NPSR antagonist inactive, Epigenetic derep inactive, KDM4E inh inconclusive, IMPase Li cell inactive, GCN5L2 inh inactive and Sfp inh 79.4µM.
CCc1c(C(=O)Nc2ccccc2)c(C)[nH]c(=S)c1C#N was read as NPSR antagonist inactive, Epigenetic derep inactive, KDM4E inh inconclusive, IMPase Li cell inconclusive, GCN5L2 inh inactive and Sfp inh 56µM.
Screening COc1ccc(C2(CNC(=O)C(=O)Nc3ccc(C)c(Cl)c3)CCCC2)cc1OC returned Epigenetic derep inactive and GCN5L2 inh inactive.
